According to PubChem BioAssay:
The source made the active and inactive calls.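 Rule for the calls: active = fluorescence slope after compound addition differing from the mean of all screened samples at 99.7% confidence, in either direction; inactive = the rest.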

These molecules were tested against Alpha-2C adrenergic receptor (Homo sapiens) (UniProt P18825) (assay: modulators of alpha2C/GIRK thallium flux, primary screen, cell-based, HEK293 alpha2C/GIRK1/2 (AID 624;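 note: slope of fluorescence ratio to pre-addition baseline per second over 15 to 24 s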)). Settings: thallium flux BTC fluorescence, at 10 µM, actives lie on both sides.
Sequence of Alpha-2C adrenergic receptor (Homo sapiens) (P18825 whole entry, looked up): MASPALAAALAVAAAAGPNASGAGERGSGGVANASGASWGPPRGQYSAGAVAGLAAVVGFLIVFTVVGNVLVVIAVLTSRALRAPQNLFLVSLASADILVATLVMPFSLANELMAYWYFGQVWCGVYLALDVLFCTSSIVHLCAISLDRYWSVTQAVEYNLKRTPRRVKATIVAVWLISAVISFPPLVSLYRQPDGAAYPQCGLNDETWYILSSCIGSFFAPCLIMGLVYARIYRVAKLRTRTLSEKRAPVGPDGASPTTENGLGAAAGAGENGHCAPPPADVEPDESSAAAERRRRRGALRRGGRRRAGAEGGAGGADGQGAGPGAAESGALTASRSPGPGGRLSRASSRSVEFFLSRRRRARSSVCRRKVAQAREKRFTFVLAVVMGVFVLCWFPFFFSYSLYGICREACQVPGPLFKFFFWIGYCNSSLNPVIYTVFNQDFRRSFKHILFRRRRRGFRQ

slope, inactive:
Cn1c(=O)c2c(-c3ccccc3)n(CCCN3CCOCC3)cc2n(C)c1=O 0.00936
CCc1ccc(Nc2cc(=O)n(C3CCCCC3)c(=O)[nH]2)cc1 0.00696
CCC(C(=O)N1CCc2cc(OC)c(OC)cc2C1)c1ccccc1 (stereo unspecified) 0.00474
COc1ccccc1N(CC(=O)NCc1ccccn1)S(C)(=O)=O 0.00261
Cc1cc2cc(CCNC(=O)CC(C)C)c(=O)[nH]c2cc1C 0.00623
CC1(C)CC(=O)C=C(Nc2ccc(OCC(F)(F)C(F)F)cc2)C1 0.00531
Cn1nc(C(=O)N2CCOCC2)c2ccccc2c1=O 0.00337
S=c1[nH]ncn1-c1ccccn1 0.00408
Cc1ccccc1N1C(N)=NC(N)=NC1(C)C 0.00605
O=C(Cn1nnc(-c2ccc(CN3CCOCC3)cc2)n1)NC1CCCCC1 0.0043
CCCCC(=O)Nc1ccc(NC(=O)C2CC2)nc1 0.00505
CCOC(=O)c1ccc(NC(=O)Cn2cc3c(n2)CCC(C)C3)cc1 (stereo unspecified) 0.00553
Cn1c(SCC(=O)N2CCN(c3cccc(Cl)c3)CC2)nnc1-c1ccncc1 0.00664
Cn1c(=O)c(=O)n(C)c2cc(S(=O)(=O)N3CCN(c4cccc(C(F)(F)F)c4)CC3)ccc21 0.00616
c1ccc(N2CCN(Cc3ccnc4ccccc34)CC2)cc1 0.0043
CCCCn1c(SCC(=O)N2CC(=O)Nc3ccccc32)nnc1-c1ccoc1C 0.00478
